SMARCA2 activ – SMARCA2 function activation, primary screen. activation, % at 9.1 µM. 370,000 compounds, 1% hits. MG213 cells, MMTV-luciferase reporter, dexamethasone, overnight; in the data active = activation above about 7.8%;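 note: 0% = vehicle wells and 100% = reference activator wells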
AI-2 QS modul – Vibrio harveyi AI-2 quorum sensing modulation. activity change, % at 7.5 µM. 300,000 compounds, 0.4% hits. Vibrio harveyi JMH597 AI-2 luminescence/OD600 ratio, 9 h; active compounds read low; strain lacks LuxN and CqsS sensors; 0 = neutral-control median; in the data active = activity change below about -75%, passing the limit was not always enough;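 note: luminescence divided by OD600 gain over 9 h not by final OD600 alone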
FXN GAA850 act – activators of GAA850 frataxin (FXN) promoter. HEK293 lucGAA850 FXN promoter luciferase reporter, 24 h; percent of 10 µM SAHA response. activation, % at 6 µM. 360,000 compounds, 0.56% hits;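 active = activation above the average of all compounds screened plus 3 SD, cutoff fixed separately per campaign, cut at about 7.5% in these data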;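 note: 0% = DMSO wells and 100% = 10 µM SAHA wells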
PG9 binder – PG9 antibody binding by small molecule. TR-FRET gp120-PG9 antibody binding. inhibition, % at 6.7 µM. 360,000 compounds, 0.43% hits. AID 624416; in the data active = inhibition above about 8.5%
HSP90 refold inh – blocks HSP90-mediated luciferase refolding in reticulocyte lysate | Rabbit reticulocyte lysate, luciferase refolding luminescence, 3 h | inhibition, % at 5.6 µM | 290,000 compounds, 0.91% hits;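 active = inhibition above the screen-wide mean plus 3 SD, computed separately per campaign, cut at about 16% in these data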;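 note: 0% = DMSO wells and 100% = 60 µM geldanamycin wells; inhibitors lower the luminescence because luciferase stays unfolded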
HSF1 inhib – HSF1 inhibition | NIH3T3-HGL HSE-luciferase, MG132-induced, luminescence 8 h; active compounds read low | activity change, negative = inhibition, % at 7.5 µM (by protocol) | 300,000 compounds, 0.77% hits;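 active = more than half of replicate wells show activity change below -50%, luminescence cut by over half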;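 note: luciferase reports HSF-1 transcriptional activity via heat shock element; 0% = median of DMSO wells and -100% = zero luminescence signal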
GAA30 FXN cntr – counter-screen for GAA850 frataxin promoter activators: GAA30 promoter activation. shares compounds with FXN GAA850 act. HEK293 lucGAA30 FXN promoter luciferase, 24 h; DMSO = 0%, 5 µM ipriflavone = 100%. activation, % at 6 µM. 1,900 compounds, 66% hits;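 active = mean activation above the mean of solvent-only control wells plus 3 SD, cut at about 22% in these data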;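 note: counterscreen of GAA850 promoter hits where activity marks nonselective or luminescence artifacts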
FXN GAA850 conf – confirmation of GAA850 frataxin (FXN) promoter activators | shares compounds with FXN GAA850 act | HEK293 lucGAA850 FXN promoter luciferase reporter, 24 h; 100% = activation by SAHA | activation, % at 6 µM | 1,900 compounds, 86% hits | AID 588351;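 active = mean activation above a set limit taken from the primary screen, cut at about 8% in these data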;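 note: 0% = DMSO wells and 100% = 10 µM SAHA wells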
Active calls of the source: *. Most compounds without a hit are left out; they make up all but 3.4% or so of the library.

For O=C(NCc1ccco1)Nc1c(Cl)cc(Cl)cc1Cl the results were SMARCA2 activ -4 and PG9 binder -2.
For COc1ccccc1C(=O)NC1CCCCN(Cc2cccc(C(F)(F)F)c2)C1=O (stereo not drawn) the results were SMARCA2 activ -1.
Screening CN(C)c1nc(N)c([N+](=O)[O-])c(NCc2ccccc2)n1 returned SMARCA2 activ -2, AI-2 QS modul 17, FXN GAA850 act 7.6*, PG9 binder -1, HSP90 refold inh 4, GAA30 FXN cntr 69* and FXN GAA850 conf 25*.
For COC(=O)C1=C(C)N(Cc2ccc(OC)cc2)C(=O)C1 the results were SMARCA2 activ 3, AI-2 QS modul 10, FXN GAA850 act -2, PG9 binder -1, HSP90 refold inh 0 and HSF1 inhib 2.
`CCCCNC(=O)NC1CCN(CC(=O)Nc2ccc3c(c2)OCCO3)CC1` gave SMARCA2 activ -5.
Screening Nc1nnc2cc(Br)ccc2n1 returned SMARCA2 activ 2, FXN GAA850 act 2 and PG9 binder -1.
`CN(Cc1ccc(F)cc1)C(=O)CN1C(=O)C2(OCCCO2)c2ccccc21` gave SMARCA2 activ -3.
Screening COc1cccc(/C=N/NC(=O)c2cccc(N3CCCC3=O)c2)c1 returned SMARCA2 activ 5, AI-2 QS modul 23, FXN GAA850 act 2, PG9 binder 0, HSP90 refold inh 0 and HSF1 inhib 14.
Screening COC(=O)C1=C(C)N(C)C(=NCc2ccccc2)NC1c1ccccc1C(F)(F)F (stereo not drawn) returned SMARCA2 activ -3 and PG9 binder -1.
`CC(C)OP(=O)(Nc1cccc2ccccc12)OC(C)C` gave SMARCA2 activ 0, AI-2 QS modul 2, FXN GAA850 act 12*, PG9 binder -1, HSP90 refold inh 3, HSF1 inhib 4, GAA30 FXN cntr 25* and FXN GAA850 conf 12*.
Fc1ccccc1Nc1nc2ccccc2n2nnnc12 was read as SMARCA2 activ 6, AI-2 QS modul 5, FXN GAA850 act 8.2*, PG9 binder -1, HSP90 refold inh 1, HSF1 inhib 5, GAA30 FXN cntr 106* and FXN GAA850 conf 42*.
Screening CC(COc1ccc(Cl)cc1)CN1CCC(C(O)(c2ccccc2)c2ccccc2)CC1 (stereo not drawn) returned SMARCA2 activ -3.
`Cc1nn(-c2nnc(NC3CCCCC3)nn2)c(C)c1Br` gave SMARCA2 activ 2, AI-2 QS modul 27, FXN GAA850 act 8.6*, PG9 binder -2, HSP90 refold inh 3, HSF1 inhib 11, GAA30 FXN cntr 124* and FXN GAA850 conf 40*.
Cc1cc(NC(=O)c2ccc3nc(C)sc3c2)no1 was read as SMARCA2 activ 5, AI-2 QS modul 21, FXN GAA850 act 7.7*, PG9 binder 5, HSP90 refold inh 0, HSF1 inhib -67*, GAA30 FXN cntr 111* and FXN GAA850 conf 33*.
Screening CN(C)C(=O)C[C@H]1C[C@@H]2c3cc(NC(=O)NC4CCCC4)ccc3O[C@@H]2[C@@H](CO)O1 returned SMARCA2 activ -2 and PG9 binder 0.
For CCc1c(-c2ccccc2Br)ncn1CCc1ccccc1OC the results were SMARCA2 activ -9 and PG9 binder 2.
`O=C(COC(=O)c1ccccc1-n1cnnn1)c1ccccc1` gave SMARCA2 activ 3, AI-2 QS modul 38, FXN GAA850 act 1, PG9 binder 2 and HSF1 inhib -32.
CCOC(=O)C1=CCN(S(=O)(=O)c2cccc(Cl)c2)C1c1ccc(Cl)cc1 (stereo not drawn) was read as SMARCA2 activ -4 and PG9 binder 1.
Cc1cc2c(c(=O)o1)[C@@]1(C(=O)N(C)c3ccccc31)C1=C(CC(C)(C)CC1=O)O2 was read as SMARCA2 activ -8 and PG9 binder 0.
For CCN(C[C@H]1N[C@@](C)(C(=O)OC)[C@H]2C(=O)N(Cc3ccccc3)C(=O)[C@@H]12)C(=O)Nc1ccc(F)cc1 the results were SMARCA2 activ -3, FXN GAA850 act 15*, PG9 binder 0, GAA30 FXN cntr 25* and FXN GAA850 conf 6.
For CCOc1ccccc1N1CC(C(=O)Nc2cc(S(=O)(=O)N3CCOCC3)ccc2OC(C)C)CC1=O (stereo not drawn) the results were SMARCA2 activ -2, FXN GAA850 act 10*, PG9 binder 0, GAA30 FXN cntr 16 and FXN GAA850 conf 7.
`CN(C(=O)c1cccc(COc2ccc(Cl)cc2Cl)c1)c1ccccc1` gave SMARCA2 activ 2, AI-2 QS modul 29, FXN GAA850 act 8.3*, PG9 binder -3, HSP90 refold inh -1, HSF1 inhib -15, GAA30 FXN cntr 102* and FXN GAA850 conf 39*.
Nc1nc(N)nc(-c2cc([N+](=O)[O-])ccc2O)n1 was read as SMARCA2 activ 0, FXN GAA850 act 17*, PG9 binder 0, GAA30 FXN cntr 69* and FXN GAA850 conf 51*.
Screening COc1ccc(NC(=O)CN2C(=O)c3ccccc3S2(=O)=O)cc1OC returned SMARCA2 activ 2, AI-2 QS modul 7, FXN GAA850 act 2, PG9 binder 2, HSP90 refold inh -3 and HSF1 inhib -11.
For CCCN1CCN(C(c2cc3cc(OCC)ccc3[nH]c2=O)c2nnnn2C2CCCCC2)CC1 (stereo not drawn) the results were SMARCA2 activ -1, AI-2 QS modul 18, FXN GAA850 act 11*, PG9 binder 2, HSP90 refold inh 1, HSF1 inhib -14, GAA30 FXN cntr 17 and FXN GAA850 conf 7.9*.
`COc1ccccc1NC(=O)OC1CC2CC1[C@H]1CCCCN1[C@H]2Cc1ccccc1` (stereo partly drawn) gave SMARCA2 activ -3.

Assay outcomes: PubChem BioAssay, several laboratories
